Compounds without any hit were thinned out: in the full panel of roughly 79,000, 15% have a hit. Calls of active or inactive are those of the source. No stated cut-off is given here; in the data, active means growth inhibition above about 70%; inactive means the rest. Where a SMILES comes first, the peptide text is derived from it. [ ]: non-standard residue; d: D form. The star is where a group is joined. ξ: configuration not given here. ξD = NC(CC(=O)O)C(=O)O; Boc = CC(C)(C)OC(=O)*; Aib = CC(C)(N)C(=O)O; OBn = c1ccc(CO*)cc1
How the values were obtained:
[1] = NCI Yeast Anticancer Drug Screen. Data for the rad50 strain (AID 155);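 further: 0% = growth of vehicle-only cultures of the same strain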; conditions: S. cerevisiae rad50 strain growth inhibition; at 50.0 µM; hits give high values
How it was run: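 Inhibition values express reduced yeast growth in compound-treated cultures relative to vehicle-treated controls.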

[2] = NCI Yeast Anticancer Drug Screen. Data for the mec2-1 strain (AID 157); conditions: S. cerevisiae mec2-1 strain, at 50.0 µM, hits give high values
How it was run: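 Readout is yeast growth inhibition, normalised to vehicle-treated controls, in the mec2-1 strain exposed to compound.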

[3] = NCI Yeast Anticancer Drug Screen. Data for the sgs1 mgt1 strain (AID 161);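 further: 0% = growth of cultures given vehicle only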; conditions: S. cerevisiae sgs1 mgt1 strain, at 50.0 µM, hits give high values
How it was run: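 Growth of a repair-deficient yeast mutant was monitored after compound treatment and expressed as inhibition relative to vehicle-treated cultures.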

[4] = NCI Yeast Anticancer Drug Screen. Data for the cln2 rad14 strain (AID 165);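 further: 0% = growth equal to vehicle treated cultures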; conditions: S. cerevisiae cln2 rad14 strain, at 50.0 µM, hits give high values
How it was run: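 Relative to vehicle controls, growth inhibition of compound-treated cln2 rad14 yeast was recorded.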

[5] = NCI Yeast Anticancer Drug Screen. Data for the bub3 strain (AID 167); conditions: S. cerevisiae bub3 mutant strain, at 50.0 µM, hits give high values
How it was run: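 Steps: expose the mutant yeast strain to compound; grow alongside vehicle-treated cultures; measure growth; express inhibition against the vehicle cultures.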

[6] = NCI Yeast Anticancer Drug Screen. Data for the mlh1 rad18 strain (AID 175); conditions: S. cerevisiae mlh1 rad18 strain growth inhibition; at 50.0 µM; hits give high values
How it was run: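 Test agents were incubated with a yeast strain of defined genotype (DNA damage repair defect). Inhibition of growth was derived by comparison with vehicle-exposed cultures.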

Measured: growth inhibition

Cc1cc(=O)[nH]c(Nc2nc3cc(C)c(C)cc3[nH]2)n1
inactive: [1] 9.6% | [2] -4.9% | [3] 2.05% | [4] 9.2% | [5] -8.2% | [6] -8.4%

COc1ccc(-c2coc3c4c(c5c(c3c2=O)OC(C)(C)CC5)OC(C)(C)C=C4)cc1OC
inactive: [1] 11.3% | [2] 10.8% | [3] 15.7% | [4] 38% | [5] 18.1% | [6] 39.5%

C=C(Br)CN(C(C)=O)C1CCCCC1
inactive: [1] -9.2% | [2] -10.7% | [3] 8.05% | [4] 18.6% | [5] 15% | [6] 26.8%

C(=Nc1ccc2c(c1)Cc1ccccc1-2)c1ccc2c(c1)OCO2
inactive: [1] 8.75% | [2] -10.1% | [3] 9.75% | [4] -2.1% | [5] 3.05% | [6] 15.4%

O=[N+]([O-])c1ccccc1S(=O)(=O)c1ccccc1[N+](=O)[O-]
inactive: [1] -26.4% | [2] -9.45% | [3] -14.1% | [4] -10% | [5] -1.5% | [6] -21%

COC(=O)c1ccccc1NC(OC)c1cccc([N+](=O)[O-])c1 (stereo unspecified)
inactive: [1] 18.6% | [2] 13.4% | [3] 12.1% | [4] 17.7% | [5] 12.6% | [6] 5.55%

C=CCOC(=O)c1ccccc1O
inactive: [1] 12.9% | [2] -12.1% | [3] -13.3% | [4] -0.9% | [5] -21.2% | [6] 12.8%

Nc1nc(SCC(=O)O)nc(N)c1N=Nc1ccc(S(=O)(=O)NC(=O)c2ccccc2)cc1
inactive: [1] 7.3% | [2] 5.75% | [3] -7.4% | [4] -0.3% | [5] 0.1% | [6] 15.6%

CSCCC(NCCC#N)C(=O)O (stereo unspecified)
inactive: [1] -7.05% | [2] 19.4% | [3] 8.45% | [4] -12.9% | [5] -27.9% | [6] 2.85%

O=C1C(c2[nH]c3ccc(F)cc3c2O)=Nc2ccc(F)cc21
inactive: [1] 8.7% | [2] 10.9% | [3] 22.9% | [4] 9.4% | [5] 0% | [6] 19.1%

Oc1ccc(CN=Cc2ccccc2)cc1
inactive: [1] 0.05% | [2] 3.3% | [3] -7.05% | [4] -14.9% | [5] -15.6% | [6] -10.1%

O=C(NCCCl)NC(C1CC1)C1CC1
inactive: [1] 13.1% | [2] -2.9% | [3] 6.45% | [4] -58.1% | [5] 13.4% | [6] -3.95%

CC(=O)Oc1ccccc1OC(=S)N(C)C
inactive: [1] 11.2% | [2] -7.35% | [3] -5.5% | [4] -39.2% | [5] 15.8% | [6] -26.8%

CCCNc1nnnn1CCC
inactive: [1] 3.15% | [2] 5.05% | [3] -0.4% | [4] 4.25% | [5] 10.9% | [6] -0.05%

CCOC(=O)/C(=C\c1cc(C)c(OC(C)=O)c(OC)c1)NC(=O)c1ccccc1
inactive: [1] -17.1% | [2] -15.2% | [3] -11.1% | [4] 0.1% | [5] -3.45% | [6] -4.25%

COCC(C)OC(=O)c1ccccc1Cl (stereo unspecified)
inactive: [1] 7.65% | [2] 10.3% | [3] 5.95% | [4] 2.65% | [5] 21.1% | [6] 24.3%

CC(C)(C)N(O)c1ccc(P(=O)(c2ccccc2)c2ccccc2)cc1
inactive: [1] 23.4% | [2] 15.4% | [3] 12.3% | [4] -4.7% | [5] -2.35% | [6] 11.8%

O=C1OI(OI2OC(=O)c3ccccc32)c2ccccc21 (tested in a mixture with another compound)
inactive: [1] 11.7% | [2] -9.6% | [3] -19.1% | [4] -9.85% | [5] 17.9% | [6] 9.45%

O=C1C(Nc2ccccc2)=C(c2ccccc2)C(=O)N1c1ccccc1
inactive: [1] 1.15% | [2] -7.55% | [3] 0.7% | [4] -46.2% | [5] -11.8% | [6] -10.8%

CCOc1ccc(NC(=O)CC2SC(N)=NC2=O)cc1 (stereo unspecified)
inactive: [1] -15.2% | [2] -35.5% | [3] -1.9% | [4] 8.5% | [5] -2.8% | [6] -0.6%

COc1ccc2ccc3ccc(OC)nc3c2n1
inactive: [1] 40% | [2] 40.2% | [3] 36.1% | [4] -7.05% | [5] 30.2% | [6] 16.1%

O=C1CC(=O)C(Br)=C1Br
active: [1] 99.5% | [2] 99.5% | [3] 99.5% | [4] 99.3% | [5] 99.4% | [6] 99.5%

COc1ccc2cc1Oc1ccc(cc1)CC1c3cc(c(OC)cc3CCN1C)Oc1c(O)c(OC)cc3c1C(C2)N(C)CC3 (stereo unspecified)
inactive: [1] 14.6% | [2] -10.4% | [3] 10.8% | [4] 16.2% | [5] 15.8% | [6] 1.95%

Cc1cc2ccccc2c(Br)c1C
inactive: [1] 5% | [2] 4.95% | [3] 26% | [4] -36.8% | [5] -4.35% | [6] 4.7%

CCC1(C)CC(=O)N(C/C=C(\C)CCC(=O)O)C(=O)C1
inactive: [1] -3.35% | [2] 4.5% | [3] -0.45% | [4] -8.4% | [5] 7% | [6] -7.45%

CC(C)=CC1C(CO)C1(C)C (stereo unspecified)
inactive: [1] -7.8% | [2] -17.2% | [3] 23.8% | [4] -16.6% | [5] -6.25% | [6] -16.9%

CCOC(=O)c1ccc(CSc2ccc(OC)cc2)cc1
active: [1] 86.9% | [2] 75.7% | [3] 86.4% | [4] 76.5% | [5] 80.5% | [6] 78.6%

COC1/C=C/OC2(C)Oc3c(C)c(O)c4c(O)c(c(/C=N/N5CC(C)N(C(=O)c6ccccc6)C(C)C5)c(O)c4c3C2=O)NC(=O)C(C)=C/C=C/C(C)C(O)C(C)C(O)C(C)C(OC(C)=O)C1C (stereo unspecified)
inactive: [1] -5.8% | [2] -13.6% | [3] -23.8% | [4] 24.6% | [5] 25.2% | [6] 5.45%

N#CC12CCC(O)C(CC1)C2=O (stereo unspecified)
inactive: [1] 20.2% | [2] 0.85% | [3] 10.1% | [4] 15.2% | [5] -4.25% | [6] 20.6%

COC(=O)C(=O)C(C(=O)C(=O)Nc1ccccc1[N+](=O)[O-])c1nc2ccc([N+](=O)[O-])cc2[nH]c1=O (stereo unspecified)
inactive: [1] 17.8% | [2] 15.2% | [3] 5% | [4] 26.6% | [5] 27.8% | [6] 20.7%

CC(=O)Oc1cccc(CN2CCc3ccccc3C2)c1
inactive: [1] -3.05% | [2] -7.95% | [3] 1.55% | [4] -31.2% | [5] 8.8% | [6] -24.1%

CC(=O)N(C)c1ccc(NC(=O)Cc2ccccc2)cc1
inactive: [1] 12.7% | [2] 22.7% | [3] 23.6% | [4] 9.95% | [5] 35.5% | [6] -2.35%

Nc1ccn(CC(=O)c2ccc(Cl)s2)c(=O)n1
inactive: [1] -1% | [2] 10.8% | [3] 6.9% | [4] -5.1% | [5] 2.15% | [6] 6.3%

C=CCNC(=S)Nc1ccccc1
inactive: [1] -1.8% | [2] -9.95% | [3] 4.25% | [4] -5.1% | [5] -18.9% | [6] -11.9%

S=C(NC1CCCCC1)N1CCC(CCCC2CCN(C(=S)NC3CCCCC3)CC2)CC1
inactive: [1] -42.8% | [2] -31.2% | [3] -44.5% | [4] -1.05% | [5] -41.8% | [6] -46.2%

O=[N+]([O-])c1cccc(/C=C/c2cc(N(CCO)CCO)c3ccccc3n2)c1
inactive: [1] 48.1% | [2] 12.8% | [3] 11.1% | [4] 3.5% | [5] -6.6% | [6] 22.2%

CC(C(=O)c1ccc(Cl)cc1)[n+]1cc(Br)cc(Br)c1 (stereo unspecified)
inactive: [1] -22.6% | [2] -14.2% | [3] -9.3% | [4] -19.4% | [5] -21.4% | [6] -10.2%

CC(=O)c1ccc(OC(=O)Nc2ccc(C)cc2)cc1
inactive: [1] -2.25% | [2] 27.3% | [3] 17.8% | [4] -6.2% | [5] 26.5% | [6] 15.6%

CC(C)(C)OC(=O)NC(CC(=O)OCc1ccccc1)C(=O)NC(C)(C)C(N)=O (stereo unspecified) (Boc-[ξD](OBn)-[Aib]-NH2)
inactive: [1] 5.25% | [2] 11.8% | [3] 2% | [4] 26.6% | [5] 23.4% | [6] -19.8%

Oc1c(Cl)cc(Cl)cc1CN(Cc1cc(Cl)cc(Cl)c1O)c1ccccc1
inactive: [1] 15.8% | [2] 16.9% | [3] 40.8% | [4] 52.1% | [5] 27.1% | [6] 12.7%

CCCN1C(=O)c2cc(=O)[nH]c(O)c2C1C (stereo unspecified)
inactive: [1] -14.2% | [2] -10.9% | [3] -8.75% | [4] 9% | [5] -13.3% | [6] 0.4%
